Experimental data: PubChem BioAssay (NCATS)
“And” between values parts separate entries of the source, which are not always exact repeats. Equal values may be shown once. A number with no mark means an inactive call. Results filed as inconclusive are left out. Where a call stands in place of a potency, no number is given. The source made the active and inactive calls. Unless noted, calls follow the shape of the dose curve; as a rule, active = well fitted curve in the direction sought with a large enough effect; inconclusive = small, poorly fitted or top-dose-only effect, or another doubt; inactive = no such curve, though single readings can be large; an effect the other way counts as inactive or inconclusive.

What was measured:
[1] = AP1 Signaling Pathway (AID 357; active = well fitted curve in either direction with a large enough effect, not every such curve was filed as active); settings: ME-180 AP-1-bla reporter, EGF-induced, beta-lactamase ratio, 5 h; at 7.69 µM (top of the series) unless noted
How it was run: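 Modulation of EGF-driven AP-1 transcription was assessed with a beta-lactamase reporter in ME-180 cells. Compound and EC50 EGF were co-incubated 5 hours at 37 °C before 2.5-hour CCF4 loading at room temperature and dual-emission reading.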

[2] = target: Cytochrome P450 1A2 (Homo sapiens) (UniProt P05177); test: p450-cyp1a2 (AID 410; calls by dose curve; also: potency is read from the fitted curve at half-maximal effect)
Sequence of Cytochrome P450 1A2 (Homo sapiens) (P05177 whole entry, looked up): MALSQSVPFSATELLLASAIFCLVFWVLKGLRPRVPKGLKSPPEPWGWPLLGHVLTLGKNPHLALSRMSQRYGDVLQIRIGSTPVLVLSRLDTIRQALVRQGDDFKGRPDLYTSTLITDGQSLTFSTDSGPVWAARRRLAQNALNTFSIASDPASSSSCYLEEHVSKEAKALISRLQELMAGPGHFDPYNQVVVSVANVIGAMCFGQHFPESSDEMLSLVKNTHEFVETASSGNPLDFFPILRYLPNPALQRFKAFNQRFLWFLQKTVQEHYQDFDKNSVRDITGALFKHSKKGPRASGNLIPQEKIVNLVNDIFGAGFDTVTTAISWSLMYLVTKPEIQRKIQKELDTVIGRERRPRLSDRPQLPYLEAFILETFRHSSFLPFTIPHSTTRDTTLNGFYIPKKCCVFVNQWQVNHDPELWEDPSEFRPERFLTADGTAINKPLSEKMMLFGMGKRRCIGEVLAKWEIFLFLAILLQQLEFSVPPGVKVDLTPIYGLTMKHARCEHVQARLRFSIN
How it was run: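 O-Demethylation of luciferin 6' methyl ether by human CYP1A2 is monitored as luciferase luminescence. Substrate sits at Km (100uM); enzyme is 20nM. Values are scaled to 57 uM furafylline as maximal inhibition.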

[3] = Stat Signaling Pathway (AID 446; active = well fitted curve in either direction with a large enough effect, not every such curve was filed as active;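 also: ME-180 cervical cancer cells given 40 pM IL-6 alongside compound; SIE-controlled beta-lactamase reporter measured as 460/530 nm FRET emission ratio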); settings: ME-180 (cervical carcinoma) SIE beta-lactamase reporter, IL-6 stimulated, 5 h
How it was run: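 Normalization used AC90 stimulation (300 pM IL-6) and AC90 inhibition (125 nM pan-JAK inhibitor at 40 pM IL-6). The underlying signal is SIE-driven beta-lactamase in ME-180 cells after 5 h IL-6 exposure with compound.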

[4] = target: Glucocorticoid receptor (Homo sapiens) (UniProt P04150); test: GR-GFP Redistribution (AID 450;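 active = compounds whose dose series gives a full or clear partial fitted curve of increased nuclear translocation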; also: potency is read from the fitted curve at half-maximal effect); settings: U2OS GR-GFP nuclear translocation, laser cytometry, 2 h
Sequence of Glucocorticoid receptor (Homo sapiens) (P04150 whole entry, looked up, the tested form may be a part): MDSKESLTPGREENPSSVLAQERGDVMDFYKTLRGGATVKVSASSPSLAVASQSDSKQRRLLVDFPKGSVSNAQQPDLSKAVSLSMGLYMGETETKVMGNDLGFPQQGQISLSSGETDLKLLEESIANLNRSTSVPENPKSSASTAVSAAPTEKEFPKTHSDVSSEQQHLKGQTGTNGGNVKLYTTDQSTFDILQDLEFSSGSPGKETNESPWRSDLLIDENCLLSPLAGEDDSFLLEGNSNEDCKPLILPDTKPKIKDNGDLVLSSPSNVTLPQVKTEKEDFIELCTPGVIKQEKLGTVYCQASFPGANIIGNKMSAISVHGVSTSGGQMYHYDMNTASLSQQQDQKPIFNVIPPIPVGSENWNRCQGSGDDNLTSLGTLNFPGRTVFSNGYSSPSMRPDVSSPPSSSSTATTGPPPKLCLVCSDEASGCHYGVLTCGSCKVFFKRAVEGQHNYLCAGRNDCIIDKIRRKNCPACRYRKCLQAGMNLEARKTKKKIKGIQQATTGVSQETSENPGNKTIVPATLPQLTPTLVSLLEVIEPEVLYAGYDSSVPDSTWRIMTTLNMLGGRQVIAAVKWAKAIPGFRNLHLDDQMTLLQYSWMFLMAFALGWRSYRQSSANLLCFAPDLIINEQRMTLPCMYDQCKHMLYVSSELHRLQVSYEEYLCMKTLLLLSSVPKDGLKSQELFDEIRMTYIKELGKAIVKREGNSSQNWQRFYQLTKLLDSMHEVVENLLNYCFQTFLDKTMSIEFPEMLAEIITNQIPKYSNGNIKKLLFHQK

[5] = target: Glucocorticoid receptor (Homo sapiens) (UniProt P04150); test: GR-EFC Redistribution (AID 451; calls by dose curve; also: potency is read from the fitted curve at half-maximal effect); settings: CHO-K1 GR-EFC translocation, beta-gal luminescence, 2 h
How it was run: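 CHO-K1 cells stably expressing nuclear-localized β-gal enzyme acceptor and GR fused C-terminally to the enzyme donor fragment; ligand-driven nuclear translocation restores β-gal by complementation. Compounds titrated up to 46 uM final, 2 h at 37 °C; luminescence read.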

[6] = target: Mitogen-activated protein kinase 10 (Mus musculus) (UniProt Q61831); test: JNK3 AlphaScreen Assay (AID 530; active = well fitted curve in either direction with a large enough effect, not every such curve was filed as active;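 also: kinase came from lysate of stimulated human HepG2 cells; signal reports phosphorylation of biotinylated GST-cJun 1-79 at Ser73 with 10 µM ATP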)
How it was run: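 Phosphorylation of biotinylated GST-cJun(1-79) at Ser73 is measured by AlphaScreen proximity luminescence. Enzyme is JNK3 in HepG2 lysates activated with interleukin-1beta and tumor necrosis factor alpha; ATP is 10 uM final.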

[7] = target: 3',5'-cyclic-AMP phosphodiesterase 4B (Homo sapiens) (UniProt Q07343); test: qHTS Assay for Inhibitors of PDE-IV (AID 607; active = well fitted activation curve with a large enough effect in the main read-out, with a control signal flat, not every such curve was filed as active)
Sequence of 3',5'-cyclic-AMP phosphodiesterase 4B (Homo sapiens) (Q07343 whole entry, looked up): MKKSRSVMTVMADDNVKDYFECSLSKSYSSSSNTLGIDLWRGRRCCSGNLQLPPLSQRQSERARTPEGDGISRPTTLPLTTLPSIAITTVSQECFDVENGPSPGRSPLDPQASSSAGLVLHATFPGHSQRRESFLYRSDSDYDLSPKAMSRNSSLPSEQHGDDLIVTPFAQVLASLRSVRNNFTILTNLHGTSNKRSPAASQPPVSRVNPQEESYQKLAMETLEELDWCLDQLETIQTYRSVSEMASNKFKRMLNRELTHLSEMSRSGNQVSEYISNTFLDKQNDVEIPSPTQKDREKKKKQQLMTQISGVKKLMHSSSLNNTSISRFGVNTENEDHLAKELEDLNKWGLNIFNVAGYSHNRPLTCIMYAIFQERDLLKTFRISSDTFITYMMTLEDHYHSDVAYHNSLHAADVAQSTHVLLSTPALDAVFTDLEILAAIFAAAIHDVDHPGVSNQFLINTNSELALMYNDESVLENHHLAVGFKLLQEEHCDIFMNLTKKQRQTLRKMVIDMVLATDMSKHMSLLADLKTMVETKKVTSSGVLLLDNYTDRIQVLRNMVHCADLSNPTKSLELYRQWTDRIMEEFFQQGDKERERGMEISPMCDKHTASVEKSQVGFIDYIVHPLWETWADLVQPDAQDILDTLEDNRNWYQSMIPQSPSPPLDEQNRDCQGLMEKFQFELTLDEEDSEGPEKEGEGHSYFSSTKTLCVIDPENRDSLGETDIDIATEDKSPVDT
How it was run: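 HEK293 ACTOne cells with CNG channel (1000/well), endogenous PDE4; membrane potential dye, compounds up to 22.9 uM final. Fluorescence Ex 535/Em 590; RO 20-1724 (100 uM final) as reference.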

[8] = target: Guanine nucleotide-binding protein G(i) subunit alpha-1 (Homo sapiens) (UniProt P63096); test: qHTS Assay for Inhibitors of RGS12 GoLoco Motif Activity (Green Fluorophore) (AID 879);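 also: negative values mean loss of peptide binding seen as reduced polarization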
Sequence of Guanine nucleotide-binding protein G(i) subunit alpha-1 (Homo sapiens) (P63096 whole entry, looked up): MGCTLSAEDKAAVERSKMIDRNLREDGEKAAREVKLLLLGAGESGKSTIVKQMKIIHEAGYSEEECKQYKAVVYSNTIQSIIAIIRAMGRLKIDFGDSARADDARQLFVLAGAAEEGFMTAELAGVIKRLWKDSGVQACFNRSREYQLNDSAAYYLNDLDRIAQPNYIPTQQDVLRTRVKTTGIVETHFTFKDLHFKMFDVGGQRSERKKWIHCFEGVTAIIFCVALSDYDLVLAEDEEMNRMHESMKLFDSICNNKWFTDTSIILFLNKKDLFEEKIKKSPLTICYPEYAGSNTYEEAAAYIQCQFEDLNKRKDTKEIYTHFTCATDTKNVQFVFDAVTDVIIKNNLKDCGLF
How it was run: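 A drop in FITC polarization marked displacement of the FITC-tagged RGS12 GoLoco peptide (10 nM) from Gαi1 (50 nM). Compounds were incubated 10 min at room temperature in Tris pH 7.5 buffer containing 150 mM NaCl, 0.1 mM GDP and 0.05% NP40; unlabeled peptide titration served as control.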

[9] = target: Cytochrome P450 3A4 (Homo sapiens) (UniProt P08684); test: qHTS Assay for Activators of Cytochrome P450 3A4 (AID 885); also: nearly all actives have a fitted effect of over 65% in size
Sequence of Cytochrome P450 3A4 (Homo sapiens) (P08684 whole entry, looked up): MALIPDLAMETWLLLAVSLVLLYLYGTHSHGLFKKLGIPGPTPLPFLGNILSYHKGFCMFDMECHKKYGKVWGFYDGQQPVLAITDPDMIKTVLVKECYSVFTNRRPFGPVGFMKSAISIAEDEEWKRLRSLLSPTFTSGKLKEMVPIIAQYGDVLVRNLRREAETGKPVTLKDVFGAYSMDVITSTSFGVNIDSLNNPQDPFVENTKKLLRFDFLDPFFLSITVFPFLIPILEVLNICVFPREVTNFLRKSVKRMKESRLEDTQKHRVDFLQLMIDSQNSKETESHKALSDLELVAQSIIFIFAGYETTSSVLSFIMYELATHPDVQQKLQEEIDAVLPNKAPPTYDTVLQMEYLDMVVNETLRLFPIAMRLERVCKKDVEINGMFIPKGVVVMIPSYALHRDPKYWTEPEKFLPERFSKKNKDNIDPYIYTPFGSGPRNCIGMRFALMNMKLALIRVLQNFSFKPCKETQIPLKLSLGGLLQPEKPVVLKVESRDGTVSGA
How it was run: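 Human CYP3A4 dealkylates Luciferin-PPXE to luciferin, which luciferase detection converts to light. Substrate was at its KM (25uM), buffer 200mM KPO4, reaction 60 min at RT.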

[10] = target: Pyruvate kinase (Leishmania mexicana) (UniProt Q27686); test: qHTS Validation Assay for Inhibitors of Leishmania Mexicana Pyruvate Kinase (AID 945)
Sequence of Pyruvate kinase (Leishmania mexicana) (Q27686 2-499 E452W): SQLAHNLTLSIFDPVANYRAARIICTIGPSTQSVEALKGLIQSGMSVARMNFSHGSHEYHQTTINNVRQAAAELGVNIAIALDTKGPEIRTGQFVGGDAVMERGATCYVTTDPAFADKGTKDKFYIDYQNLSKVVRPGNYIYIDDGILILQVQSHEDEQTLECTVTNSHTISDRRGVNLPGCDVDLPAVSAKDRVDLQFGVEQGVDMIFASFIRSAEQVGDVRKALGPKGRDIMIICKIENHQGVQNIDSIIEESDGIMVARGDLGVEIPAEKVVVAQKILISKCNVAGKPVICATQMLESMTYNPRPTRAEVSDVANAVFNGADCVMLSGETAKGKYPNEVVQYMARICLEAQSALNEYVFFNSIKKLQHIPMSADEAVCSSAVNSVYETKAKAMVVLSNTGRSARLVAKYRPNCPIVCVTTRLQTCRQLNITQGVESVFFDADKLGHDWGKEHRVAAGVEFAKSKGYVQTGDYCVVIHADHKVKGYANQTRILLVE
How it was run: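 Mutant LmPYK (E451W), 0.2 nM, plus 0.5 mM PEP and 0.1 mM ADP in 50 mM imidazole pH 7.2 containing 0.01% Tween 20 and 0.05% BSA. Incubated 1 h at room temperature; luminescence via PKLight, normalized to DMSO.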

[11] = target: Pyruvate kinase PKM (Homo sapiens) (UniProt P14618); test: qHTS Assay for Activators of Human Muscle Pyruvate Kinase (AID 954; active = well fitted curve in the direction sought with a large enough effect, not every such curve was filed as active)
Sequence of Pyruvate kinase PKM (Homo sapiens) (P14618 whole entry, looked up): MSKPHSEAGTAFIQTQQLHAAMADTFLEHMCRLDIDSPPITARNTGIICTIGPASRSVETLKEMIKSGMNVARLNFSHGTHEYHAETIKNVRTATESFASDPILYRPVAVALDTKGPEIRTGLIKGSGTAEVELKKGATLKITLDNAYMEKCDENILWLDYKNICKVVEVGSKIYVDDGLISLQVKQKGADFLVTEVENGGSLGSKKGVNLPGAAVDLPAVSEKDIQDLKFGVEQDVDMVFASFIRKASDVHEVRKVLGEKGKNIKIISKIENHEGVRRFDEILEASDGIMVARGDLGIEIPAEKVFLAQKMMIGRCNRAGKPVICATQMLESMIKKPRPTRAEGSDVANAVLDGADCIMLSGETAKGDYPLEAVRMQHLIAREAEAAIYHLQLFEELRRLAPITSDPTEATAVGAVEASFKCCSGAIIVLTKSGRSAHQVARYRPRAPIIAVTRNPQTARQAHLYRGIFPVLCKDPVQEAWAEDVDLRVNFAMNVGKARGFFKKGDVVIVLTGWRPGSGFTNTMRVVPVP
How it was run: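 Compound pinned into substrate mix (0.5 mM PEP, 0.1 mM ADP), then 0.1 nM PKM2 added; 1 h, RT. Stop/detection luciferase reagent added, luminescence read. Normalized to no-inhibition and no-enzyme or reference-inhibitor controls.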

[12] = target: Alpha-galactosidase A (Homo sapiens) (UniProt P06280); test: Counterscreen for Glucocerebrosidase Inhibitors: qHTS Assay for Human alpha-Galactosidase at pH 4.5 (AID 992)
Sequence of Alpha-galactosidase A (Homo sapiens) (P06280 whole entry, looked up): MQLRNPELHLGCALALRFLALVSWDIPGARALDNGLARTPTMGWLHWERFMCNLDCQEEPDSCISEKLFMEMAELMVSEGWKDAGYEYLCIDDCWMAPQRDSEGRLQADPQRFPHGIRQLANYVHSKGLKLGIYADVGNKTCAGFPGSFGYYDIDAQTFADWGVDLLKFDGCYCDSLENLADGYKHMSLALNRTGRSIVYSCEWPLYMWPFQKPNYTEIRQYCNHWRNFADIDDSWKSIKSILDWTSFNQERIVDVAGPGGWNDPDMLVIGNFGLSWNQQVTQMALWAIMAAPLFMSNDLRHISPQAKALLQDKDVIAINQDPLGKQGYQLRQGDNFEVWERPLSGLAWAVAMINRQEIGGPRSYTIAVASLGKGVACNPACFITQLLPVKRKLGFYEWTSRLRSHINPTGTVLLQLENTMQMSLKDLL
How it was run: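 Steps: enzyme (2 nM final), then compound across 0.7 nM to 77 uM, then 80 uM fluorogenic galactopyranoside substrate; incubate 20 min at room temperature; quench at pH 10; measure fluorescence at 365/440 nm.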

[13] = NFAT Signaling Pathway (AID 444; active = well fitted curve in either direction with a large enough effect, not every such curve was filed as active;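 also: carbachol stimulus at about its EC50 of 1 µM final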); settings: Jurkat NFAT-bla M1, carbachol, beta-lactamase ratio, 5 h; at 7.69 µM (top of the series) unless noted
How it was run: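 Jurkat cells carrying an NFAT-driven β-lactamase reporter and co-transfected muscarinic M1 receptor were treated with compound plus carbachol (1 uM final, an EC50 level) for 5 h at 37 °C. CCF4 loading followed for 1 h at RT; 460/530 nm ratio gave %activity.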

[14] = qHTS Assay for Identification of Small Molecule Agonists for Thrombopoietin (TPO) Signaling Pathway (AID 917)
How it was run: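 Cell-based luciferase reporter screen. Mouse Ba/F3 line stably expressing human TPO receptor; IL-3 removed overnight before plating. Co-treatment with compound and EC50 TPO (26 pM), 24 hrs at 37 C, then luminescence.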

[15] = target: Muscarinic acetylcholine receptor M1 (Rattus norvegicus) (UniProt P08482); test: qHTS Assay for Antagonists of Acetylcholine Muscarinic M1 Receptor: Kinetic Measurement of Intracellular Calcium Response (AID 943); also: nearly all actives have a fitted effect of over 75% in size; also: potency is read from the fitted curve at half-maximal effect;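 as to activity change, negative = inhibition: Fluo-4 calcium signal as peak divided by basal fluorescence over 4 min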
Sequence of Muscarinic acetylcholine receptor M1 (Rattus norvegicus) (P08482 whole entry, looked up): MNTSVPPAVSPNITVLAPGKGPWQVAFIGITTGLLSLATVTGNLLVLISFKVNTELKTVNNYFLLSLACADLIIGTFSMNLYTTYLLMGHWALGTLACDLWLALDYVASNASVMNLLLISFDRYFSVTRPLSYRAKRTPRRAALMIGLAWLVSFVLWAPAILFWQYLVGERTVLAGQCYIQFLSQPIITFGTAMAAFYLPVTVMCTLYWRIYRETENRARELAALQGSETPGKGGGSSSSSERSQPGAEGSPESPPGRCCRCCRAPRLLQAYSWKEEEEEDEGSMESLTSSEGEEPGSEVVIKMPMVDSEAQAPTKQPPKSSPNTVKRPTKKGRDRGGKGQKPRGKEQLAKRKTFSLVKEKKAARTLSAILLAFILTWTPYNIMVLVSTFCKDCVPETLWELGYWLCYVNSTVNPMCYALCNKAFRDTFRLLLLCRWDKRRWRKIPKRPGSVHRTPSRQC
How it was run: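 Antagonism is measured as inhibition of the carbachol-evoked calcium rise in CHO cells transfected with rat M1. Cells are dye-loaded, exposed to compound for 10 min, then stimulated with 100 nM carbachol (EC80).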

[16] = target: Muscarinic acetylcholine receptor M1 (Rattus norvegicus) (UniProt P08482); test: qHTS Assay for Antagonists of Acetylcholine Muscarinic M1 Receptor: Measurement of IP-One Response (AID 944); also: nearly all actives have a fitted effect of over 75% in size
How it was run: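 Antagonist mode with rat M1 receptor transfected into CHO cells. Compound is added first for 10 min, carbachol at its EC80 follows for 30 min, and lysis reagents then allow TR-FRET detection of accumulated IP1.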

[17] = target: alpha-glucosidase (Oryza sativa, rice) (UniProt Q653V4); test: Counterscreen for Glucocerebrosidase Inhibitors: qHTS Assay for Rice alpha-Glucosidase at pH 5.0 (AID 997)
How it was run: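 Endpoint fluorogenic assay at pH 5.0: compounds (0.7 nM to 77 uM) titrated against 4 nM rice enzyme and 400 uM 4-MU-alpha-glucoside for 20 min at room temperature; NaOH/glycine stop, read ex 365/em 440 nm, Hill-fitted AC50.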

Compound	activity change, negative = inhibition [1]	Potency [2]	activity, negative = inhibition ([3]; at 17.2 µM (top of the series))	activity, negative = inhibition ([3]; at 38 µM (top of the series))	Potency [4]	Potency [5]	Potency [6]	Potency [7]	outcome [8]	Potency [9]	outcome [10]	outcome [11]	outcome [12]	activity change, negative = inhibition [13]	outcome [14]	Potency [15]	Potency [16]	Potency [17]	activity change, negative = inhibition [2]	activity, negative = inhibition ([3]; at 7.69 µM (top of the series) unless noted)
CC(C)C[C@H]1C(=O)N2CCC[C@@H]2[C@]2(O)O[C@](NC(=O)[C@H]3C=C4c5cccc6[nH]c(Br)c(c56)C[C@H]4N(C)C3)(C(C)C)C(=O)N12	-28.4% [at 17.2 µM]	inactive	-20.4%	-18.7%	> 46 µM and > 20.6 µM	> 46 µM and > 20.6 µM	inactive	inactive	inactive	inactive	inactive	inactive	inactive							
Cc1ccccc1CNc1ncnc2c1ncn2[C@@H]1O[C@@H](CO)[C@H](O)[C@@H]1O	0.479% [at 38 µM]	inactive			> 46 µM	> 46 µM		inactive	inactive		inactive	inactive	inactive	10.4% [at 38 µM]	inactive	inactive	inactive	inactive		
CNC(=O)[C@@H]1O[C@@H](n2cnc3c(N)ncnc32)[C@@H](O)[C@H]1O	-10.7% [at 38 µM]	inactive			> 46 µM	> 46 µM	inactive		inactive		inactive	inactive	inactive	6.42% [at 38 µM]	inactive	inactive		inactive		
C[C@]1(O)CC[C@H]2[C@H]3CC=C4N5CCN=C5CC[C@@]4(C)[C@H]3CC[C@@]21C	-0.00324%				> 46 µM	> 9.22 µM	inactive	inactive											-12.8% [at 2.29 µM]	-6.8%
C[N+]1(CCC[N+]2(C)C[C@H]3[C@H](C2)[C@H]2C=C[C@@H]3CC2)CCOCC1 (some centres undefined)	0.978%	inactive			> 46 µM		inactive	inactive						1.42%						
O=S(=O)(NCCNC/C=C\c1ccc(Br)cc1)c1cccc2cnccc12	2.61% [at 38 µM]	2 µM (active)			> 46 µM	> 46 µM	inactive		inactive			inactive	inactive	-7.5% [at 38 µM]		14.1 µM (active)		inactive		
